Experimental data: PubChem BioAssay (NCI)
The panel holds about 83,000 compounds, 20% with a hit somewhere; the sample as a whole holds those more often.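 Negative percent growth values reflect cell death: -40 means 40% of the cells present at the start died, and -100 means all died.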 A number with no mark means an inactive call. Active and inactive are the calls of the source. How the source made its calls: active means growth percent below 10; inactive means the rest.

These compounds were tested on HL-60(TB) leukemia (assay: NCI-60 one-dose screen, 48 h (100 = growth as untreated, 0 = no growth, -100 = all killed)). Conditions: 10 µM unless noted.

SMILES	growth
CCOC(=O)c1nc(Nc2ccc(C(C)=O)cc2)sc1C	95.5%
O=C(O)COc1ccc(-c2cssc2=S)cc1	101%
C#CCOC(=O)C(N)CSSCC(N)C(=O)O (configuration not stated)	120%
Cn1cc(-c2nonc2-c2c[nH]c3ccccc23)c2cccnc21	4.76% (active)
O=[N+]([O-])c1ccc(-n2[nH]nnc2=S)cc1	105%
Cc1nc(Nc2ccc(F)c(Cl)c2)sc1C(=O)O	11.6%
CCCCNc1cc(-c2cn[nH]c2-c2cc(C)cc(OC)c2)nc(-c2cccnc2)n1	105%
CC(C)(C)c1cc(C(C)(C)C)cc(S(=O)(=O)Nc2cc3ccccc3cc2C(=O)NCCN)c1	-19.8% (active)
COc1ccccc1NC(=O)C1CC(c2ccc(F)cc2)=NO1 (configuration not stated)	103%
CCOS(=O)(=O)c1ccc([N+](=O)[O-])cc1	95.9%
C=CC(C)(O)CCC1C(=C)CCC2C(C)(C)CCCC12C (configuration not stated)	82.1%
Cc1cccc(NC(=O)c2sc3nc4c(cc3c2N)CCCC4)c1C	9.11% (active)
CCn1c2ccccc2c2cc(C(O)c3cccc4ncccc34)ccc21 (configuration not stated)	10.5%
Cc1cc(C(C)(CC(C)C)c2ccc(O)c(C)c2)ccc1O	106%
O=NC1CC=CCC1c1ccccc1 (configuration not stated)	92.6%
CN1C(=O)CN2CCc3ccccc3C2c2cc(Cl)ccc21 (configuration not stated)	86.8%
COc1ccc(-c2csc(NC(=O)CSc3nc(C)c(-c4ccccc4)n3Nc3ccccc3)n2)cc1	50.3%
